# Assay results as given in PubChem BioAssay AID808 (Columbia University Molecular Screening Center, 2007).
# In all, about 93,000 compounds went through this assay and about 180 (0.19%) were called active. This is one part of a sample in which actives are shown more often than they occur. Unmarked numbers belong to inactive results.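 How the source made its calls: active means activation above the screen mean plus 3 SD, with well images confirming the hit on visual review (cut at about 28% in these data, passing the limit was not always enough); inconclusive means activation above that limit but images do not confirm it; inactive means activation not above that limit.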
# Test: enhancers of endothelial VCAM-1 upregulation by TNFa – imaging, HUVEC, TNFa stimulus, immunofluorescence, primary screen (AID 808);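 further: signal is the number of cytoplasmic VCAM-1 stained grains per positive cell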
# Conditions: HUVEC TNFa-stimulated VCAM-1 immunofluorescence, high-content imaging; at 2 µM; active compounds read high; scaled per plate to unstimulated/TNFa-only wells
row,SMILES,activation
1,Cc1cc(=O)oc2cc(OCC3CC(c4ccccc4Cl)=NO3)ccc12 (stereo not drawn),-59.7%
2,COc1cc(OC)c(C(=O)NC2CCCCCC2)cc1OC,-3.2%
3,O=C(CSc1nc2ccccc2o1)N1CCN(c2ccc(Cl)cc2)CC1,6.9%
4,O=C(CS(=O)(=O)Cc1ccccc1)NCC1CCCO1 (stereo not drawn),24.8%
5,CC(=O)c1cc(NC(=O)c2ccccc2)c(=O)oc1/C=C/N(C)C,16.1%
6,COc1ccccc1NC(=O)CSc1nnc(Cn2nnc(-c3ccccc3)n2)n1-c1ccccc1,11.3%
7,CC(C)Nc1nc(N(c2ccccc2)c2ccccc2)nc(-n2ccnc2)n1,3.2%
8,Cc1cc(=O)oc(C)c1C(=O)NC1CC(C)(C)NC(C)(C)C1,12.6%
9,COc1ccc(-c2c3c(=O)n(C)c(=O)n(C)c3cn2-c2cccc(OC)c2)cc1,-7.7%
10,CC1(C)CC(=O)C=C(N2CCCC2)C1,79% (active)
11,Cn1c(=O)n(C)c2cc(CNc3ccc(N4CCOCC4)c(C(=O)O)c3)ccc21,-26.1%
12,O=S(=O)(c1cccs1)N1CCN(Cc2ccccc2)CC1,6.9%
13,C=C(Cl)COC(=O)C1C2C=CC(C2)C1C(=O)O (stereo not drawn),12.1%
14,CCOC(=O)N1CCC(NC(=O)c2ccc3nc(N4CCOCC4)sc3c2)CC1,-2.2%
15,Cc1cnc(NC(=O)C2CCCC2)s1,-57.6%
16,Cc1cccc(C)c1N1CCN(S(=O)(=O)N2CCOCC2)CC1,-11.4%
17,CCCNS(=O)(=O)c1ccc2c(c1)CCCN2C(C)=O,-100%
18,O=C(Nc1ccc(F)cc1)c1cccnc1N1CCOCC1,-3.5%
19,Cn1c(C(=O)OC(C(=O)NC2CCCCC2)c2ccccn2)cc2sccc21 (stereo not drawn),7.6%
20,O=C(Cn1cnc2c(nnn2Cc2ccc(F)cc2)c1=O)NCc1ccc2c(c1)OCO2,-6.6%
21,Cn1cc([N+](=O)[O-])c(C(=O)Nc2ccc3c(c2)OCCO3)n1,-36.8%

row,SMILES,activation
1,O=C(Nc1cc2c3c(c1)C1CCCC1CN3CC1CCCC21)c1ccc([N+](=O)[O-])cc1 (stereo not drawn),-2.9%
2,CCN(CC)C(=O)CSC1c2ccccc2C(=O)N1c1ccccc1 (stereo not drawn),-7.1%
3,COc1ccc(-n2nnnc2SCC(=O)c2ccc(OC)c(OC)c2)cc1,-6.6%
4,COc1cc(C)nc(N2CCCC(C(=O)NCC(C)C)C2)n1 (stereo not drawn),5.6%
5,CCOC(=O)N1CCN(C(c2cccnc2)c2ccc3cccnc3c2O)CC1 (stereo not drawn),-10%
6,O=C(COC(=O)C12CC3CC(CC(C3)C1)C2)NCc1ccco1,3.3%
7,CCOc1ccc(N=C2NC(=O)S/C2=C\c2ccc(O)cc2)cc1,29.2% (active)
8,O=C(c1ccco1)N1CCN(C(=O)C2c3ccccc3Oc3ccccc32)CC1,-5.9%
9,CCCC(=O)n1nc(-c2ccccc2)nc1N,25.9%
10,CCN(CC(=O)NC(C)C)C(=O)CCNC(=O)c1ccc(Cl)cc1,-9.6%
11,CCCc1nc2scc(-c3ccc(C)cc3)c2c(=O)n1N,-5.6%
12,COCCOC(=O)C1=C(C)N=c2s/c(=C\c3cccs3)c(=O)n2C1c1cccs1 (stereo not drawn),-3.2%
13,NNC(=O)C1CCCn2c1nc1sc3c(c1c2=O)CCCC3 (stereo not drawn),-4.7%
14,C=CCn1c(COc2ccccc2F)nnc1SCC(=O)N1CC(=O)Nc2ccccc21,-4.4%
15,c1ccc(CSc2nnc(-c3ccco3)n2Cc2ccccc2)cc1,1.1%
16,CC(=O)Nc1ccc(S(=O)(=O)NCCc2ccccc2)cc1,-7.2%
17,O=C(Nc1ccc2nc3n(c(=O)c2c1)CCCCC3)c1ccccc1Cl,-7.6%
18,CCC(c1nnnn1Cc1ccco1)N(CCc1ccccc1)Cc1cc2cccc(C)c2[nH]c1=O (stereo not drawn),-0.4%
19,Cc1c(-c2ccccc2)nc(N)c(C#N)c1-c1cccs1,-3.7%
20,CCCCN=C1N/C(=C\c2ccco2)C(=O)N1c1ccccc1,-7.6%
21,C=C(Br)CN1CCN(CC(=C)Br)CC1,17.8%

row,SMILES,activation
1,Nc1cc(=O)nc(SCc2ccccc2)n1Cc1ccco1,-95%
2,COc1ccc(-c2cc(C(F)(F)F)nc(SCCC(=O)NCc3ccco3)n2)cc1,-32.5%
3,CCCNS(=O)(=O)c1ccc(CCC(=O)NCc2cccnc2)cc1,34.1%
4,COc1ccc(OC)c(N=Cc2c(O)[nH]c3ccccc23)c1,41.3% (active)
5,CCOCc1nnc(NC(=O)CSc2ccc(C)cc2)s1,5.6%
6,CCC(CC)c1nnc(NS(=O)(=O)Cc2ccccc2)s1,11.2%
7,O=C(OCC(=O)N1CCCC1)c1ccco1,-4.1%
8,C=CCn1c(COc2cccc3cccnc23)nnc1SCC(=O)OC,-28.4%
9,CC(C)C(=O)N1CCN(c2nc(-c3ccccc3)c3c(c2C#N)CC(C)(C)OC3)CC1,-36.7%
10,O=C(NCc1ccco1)c1sc2cccc(F)c2c1Cl,0.7%
11,COc1cc(/C=N/NC(=O)Nc2ccccc2)ccc1OCCOc1ccccc1C,-51.1%
12,O=C(CSCc1ccccc1Cl)NNC(=O)c1ccccc1,-5.4%
13,C/C(=C\C(=O)c1cccnc1)Nc1ccc(C)c(C)c1,-89.1%
14,C=CCn1c(Cn2nnc3ccccc32)nnc1SCC(=O)N/N=C/c1cc(Br)cc(OC)c1O,1.7%
15,Cn1cnc([N+](=O)[O-])c1Nc1ccccc1O,17.4%
16,C=CCn1c(N)c(C(=O)OCC(C)C)c2nc3ccccc3nc21,-94.4%
17,Cc1ccc(F)cc1NC(=O)c1ccc2c(c1)OCO2,-96.8%
18,CCOc1ccc(OCc2ccc(C(=O)Nc3cccc(C)n3)o2)cc1,9.1%
19,Cc1ccc(Cn2nnc3c(=O)n(CC(=O)N4CCCCC4)cnc32)cc1,5.6%
20,O=C(NCc1cccnc1)Nc1ccccc1F,10.6%
21,Cc1nnc(SCC(=O)NC2CCCC2)s1,-13.9%
